Screening results deposited in PubChem by Fisher Drug Discovery Resource Center.
The sample as a whole holds a higher share of hits than the screen did.
mcGAS MS inh: blocks mouse cGAS cGAMP production; Q8C6L5; recombinant mouse cGAS, cGAMP by RapidFire MS; inhibition, % at 12.5 µM; actives 0.18% (n = 130,000); AID 1259397;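 active = inhibition of cGAS enzyme activity at or above 60%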;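 note: enzyme stimulated by 45 bp dsDNA with ATP and GTP substrates; cGAMP share of summed cGAMP plus half ATP and half GTP signals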
Target sequence (Q8C6L5 whole entry, looked up): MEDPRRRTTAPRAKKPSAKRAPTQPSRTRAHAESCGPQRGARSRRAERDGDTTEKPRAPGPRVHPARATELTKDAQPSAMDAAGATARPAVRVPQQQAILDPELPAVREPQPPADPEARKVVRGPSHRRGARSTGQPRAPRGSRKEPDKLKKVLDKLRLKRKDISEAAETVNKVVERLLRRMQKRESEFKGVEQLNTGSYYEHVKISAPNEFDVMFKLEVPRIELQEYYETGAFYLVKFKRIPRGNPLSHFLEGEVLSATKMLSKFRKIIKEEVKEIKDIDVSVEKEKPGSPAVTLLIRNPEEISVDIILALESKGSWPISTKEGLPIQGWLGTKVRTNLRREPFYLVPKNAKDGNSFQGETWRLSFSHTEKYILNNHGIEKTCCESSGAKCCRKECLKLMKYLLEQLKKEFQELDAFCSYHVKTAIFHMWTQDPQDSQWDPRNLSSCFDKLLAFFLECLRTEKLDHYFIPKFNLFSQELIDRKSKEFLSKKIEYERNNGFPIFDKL
Numbers without * were called inactive; ! = not active in a repeat.

SMILES | mcGAS MS inh
Cc1cccc(C(=O)N2CCCC(CO)(Cc3ccccc3C)C2)n1 (stereo not given) | -9
CC(C)Oc1ccccc1C=C1C(=O)OC(c2ccccc2)OC1=O (stereo not given) | -9
Cc1ccccc1NS(=O)(=O)c1ccc(F)cc1[N+](=O)[O-] | -7
CN(c1ccccc1)S(=O)(=O)c1cc(C(=O)O)sc1Br | -10
CCCn1c(=O)n(CCC(=O)N2CCCn3ncnc32)c2ccccc21 | -12
N#Cc1ccccc1NC(=O)c1n[nH]c([N+](=O)[O-])c1Br | 70*
CCOC(=O)c1nn(-c2ccc(F)cc2)c(=O)cc1N1CCc2ccccc2C1 | -3
CCSc1nc(-c2ccc(OC)cc2)c(C#N)c(=O)n1CC | -6
N#Cc1c(F)cccc1N1CCCC(c2nnc3ccccn23)C1 (stereo not given) | -17
CC(=O)Cn1c(=O)c2c(nc3n(-c4ccc(C(F)(F)F)cc4)c(C)c(C)n23)n(C)c1=O | -5
COc1ccc(CNCc2ccccc2Cn2cccn2)c(Cl)c1 | 83*
CCN1C(=O)C2CSCN2C1=O (stereo not given) | -8
CCOC(=O)CCC(=O)O[C@H]1[C@H](O[C@@H]2[C@@H](C)[C@H](O[C@H]3C[C@@](C)(OC)[C@@H](O)[C@H](C)O3)[C@@H](C)C(=O)O[C@H](CC)[C@@](C)(O)[C@H](O)[C@@H](C)C(=O)[C@H](C)C[C@@]2(C)O)O[C@H](C)C[C@@H]1N(C)C | -7
SCc1nc2c3ccccc3ncn2n1 | 95*
COc1ccc(/C=C2N=C(/C=C/c3cccc(Cl)c3Cl)OC\2=O)cc1 | 0
CN(C)C(=O)COC(=O)c1csc(-c2ccc3c(c2)OCCO3)n1 | -5
COc1ccc(NC(=O)CN(C)C(=O)c2ccc3c(c2)C(=O)c2ccccc2-3)cc1 | -10
O=C(CN1CCOc2ccccc2C1)NCCS(=O)(=O)N1CCCC1 | 71*
Cc1nnsc1CN(C)C(=O)c1cn2c3c(cccc3c1=O)CC2 | -13
NC(=O)COc1ccc(C(=O)NNC(=O)CN2c3cccc4cccc(c34)S2(=O)=O)cc1 | -2
Cc1ccc(/C(=C2\OC(=O)c3ccccc32)[N+](=O)[O-])c(C)c1 | 5
O=C(Nc1ncc([N+](=O)[O-])s1)c1cccs1 | 86*
N#Cc1c(NC(=O)CN2CCCC2c2cccs2)sc2c1CCC2 (stereo not given) | -7
CC1CC(C)CN(C(=O)C2CCCN2S(=O)(=O)c2ccc(Br)cc2)C1 (stereo not given) | 4
O=C1C=CC(=O)N1c1ccccc1 | -6
SMILES | mcGAS MS inh
N#Cc1cccc(NN=C2CCN(c3ccc(F)cc3)CC2)c1 | 89*
CCOc1cn2c(cc1=O)C(=O)N(CCNC(=O)c1ccc(C(F)(F)F)cc1)CC2 | -6
CCC(=O)O[C@H]1[C@H](O[C@@H]2[C@@H](C)[C@H](O[C@H]3C[C@@](C)(OC)[C@@H](O)[C@H](C)O3)[C@@H](C)C(=O)O[C@H](CC)[C@@](C)(O)[C@H](O)[C@@H](C)C(=O)[C@H](C)C[C@@]2(C)O)O[C@H](C)C[C@@H]1N(C)C | 0
O=c1[nH]c2c(-c3nc4ccccc4s3)c(O)cn2c2sc3c(c12)CCCC3 | -8
Cc1ccccc1CN1C(=O)CON=C1c1ccc(N(C)C)cc1 | 3
N#Cc1cccc(N/N=C2\CCn3cccc32)c1 | -7
CCC(C)c1ccccc1N1CC(C(=O)NNC(=O)c2ccco2)CC1=O (stereo not given) | -12
COc1c(Cl)cc(C(=O)NCCn2cccc2)cc1Cl | -3
O=C(COc1ccc(Cl)c2ccccc12)NCC(F)(F)F | -7
O=C(Nc1ncc([N+](=O)[O-])s1)c1ccc(=O)n(Cc2ccc(F)cc2)c1 | 9
COc1cc(C=NNC(=O)COc2ccc3ccccc3c2)ccc1O | -12
Cn1c(NCC(C)(C)c2ccccc2)c(C#N)c(=O)n(C)c1=O | 2
O=C(C1CCC1)N1CCCC(N2CCN(c3ccccc3F)CC2)C1 (stereo not given) | -8
O=C(O)CNC(=O)CN1C(=O)CSC1=S | 13
CSc1ccc(CN2C(=O)C(Cc3ccccc3)ON=C2C)cc1 (stereo not given) | 1
COc1cc(/C=C/c2nc3cc(Cl)ccc3o2)ccc1OCC#N | -3
CN1CCN(C(=O)CC2CSc3ccccc3NC2=O)CC1 (stereo not given) | -5
O=S1(=O)c2cccc3cccc(c23)N1Cc1cccc2ccccc12 | -11
Cc1cc(F)ccc1S(=O)(=O)NCCCCN1CCOC(c2ccccc2)C1 (stereo not given) | -5
Cc1cc(C)n(C2CCN(c3nccc(CCC(F)(F)F)n3)C2)n1 (stereo not given) | -5
O=c1c2nnc3c(-c4ccccc4)cnn3c2ccn1C1CCCC1 | -9
CC(=NCCc1ccccc1)c1c(C(F)(F)F)[nH]n(-c2nc3ccccc3s2)c1=O | 6
CCn1cc(C(=O)O)c(=O)c2cnc(N3CCCC3)nc21 | 78*
COc1cc(-c2cccc(C(=O)O)c2)ccc1NC(C)=O | -32
CCOc1ccc2nc(NC(=O)CC)sc2c1 | -5
SMILES | mcGAS MS inh
Cc1ccsc1CN(C)CCCc1cnn(C)c1 | -13
Cc1c(C2CCCCC2)noc1N | -1
CC(C)C(=O)Nc1cc(C2CC2)nn1C1CCS(=O)(=O)C1 (stereo not given) | 82*
Cc1ccc(OCCCC(=O)Nc2ccc(C(N)=O)cc2)c(C)c1 | -12
CN(Cc1ccc(-c2nc(-c3ccncc3)cc(=O)[nH]2)cc1)Cc1ccoc1 | -19
CN1CCN(C2=NC(C(=O)Nc3ccccc3)CC(=O)N2)CC1 (stereo not given) | 70*
CCOc1cc(-c2[nH]c(=S)[nH]c(=O)c2C#N)ccc1O | 99*
CC(=O)c1cc(C(=O)N2CCCC(C(=O)c3cccc(C(F)(F)F)c3)C2)cs1 (stereo not given) | -4
Cn1cccc1C(=O)N1CCn2c(nnc2C(=O)N2CCOCC2)C1 | -4
Cc1ncc2c(c1CNc1nccc(CCC(F)(F)F)n1)CCNC2 | -7
Nc1nnc(SCC(=O)c2ccc([N+](=O)[O-])cc2)s1 | -3
COc1coc(C(=O)Nc2nnc(C)s2)cc1=O | 70*
Cc1ccccc1CCN1CCCC(CN(C)C(=O)Cn2nc3ccccc3n2)C1 (stereo not given) | -6
COc1ccnc(Cn2nc(C3CCNCC3)n(-c3ccccc3)c2=O)c1 | 5
Cc1ccc(C(CC(=O)N2CCn3cncc3C2)c2ccccc2)cc1 (stereo not given) | -7
O=C(c1cccs1)N1CCC(c2nc3cc(Cl)ccc3s2)CC1 | -9
Nc1c2ccccc2nc2ccccc12 (tested in a mixture with another compound) | 41
CCN(CC)CCNc1ccc(CO)c2sc3ccccc3c(=O)c12 | 66*!
CNc1cnc(-c2ccc(OC)cc2OC)cn1 | -5
Cc1cccc(S(=O)(=O)NC(=O)C2(C)CCN2C(=O)COc2ccc(Cl)cc2)c1 (stereo not given) | -8
CC(C)CNc1ccc2c(n1)C(=O)N([C@H](C)C(=O)NC1CCC(O)CC1)C2 (stereo not given in full) | 5
CC(NS(=O)(=O)c1ccc(Br)s1)c1cccnc1 (stereo not given) | -10
c1ccc(CCc2nn3c(C4COc5ccccc5O4)nnc3s2)cc1 (stereo not given) | 54
O=C1OCCN1CCN1Cc2ccccc2C(c2ccccc2)C1 (stereo not given) | -3
O=C1N=c2ccccc2=C1c1sc(=S)n(-c2ccc(O)cc2)c1O | 2
SMILES | mcGAS MS inh
Cc1ccc(N2Cc3ccccc3C2=O)cc1 | -5
CCOC(=O)NC(=S)NN(C)c1nc(C)cnc1C | -4
COC(=O)c1ccc(CN2C(=O)C(C)(C)ON=C2c2ccc(C)cc2)o1 | 25
Cc1ccc(C(=O)c2nc3c(n2O)CCCCC3)cc1 | 90*
CCCN1C(=O)C(CC(=O)Nc2ccccc2F)SC1=Nc1ccccc1OC (stereo not given) | 19
CC1=NN(Cc2ccc(Cl)c(Cl)c2)c2nc3c(c(=O)n(C)c(=O)n3C)n2C1 | 4
CCC1=NN2C(=N)/C(=C/c3cccs3)C(=O)N=C2S1 | 97*
CN1CCC(N(C)Cn2nc(-c3ccc4c(c3)OCO4)n(-c3ccccc3)c2=S)CC1 | -7
Cc1cc(-c2cc(=O)[nH]c(-c3ccc(CN4CCN(C)CC4)cc3)n2)c(C)o1 | 71*
